Among all 190,000 compounds or so, about 810 (0.43%) were called active. Rule as the data show it: active = inhibition above about 50%; inactive = the rest. Many of the other results were omitted from the sample, so actives are more common in it than they were.
What follows are molecules tested against Mannose-6-phosphate isomerase (Homo sapiens) (UniProt P34949) (assay: inhibitors of human PMI, primary screen, biochemical, fluorescence intensity, coupled assay (AID 1209;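 also: plate controls were DMSO vehicle for no effect and wells lacking substrate for full effect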)). Details: purified PMI enzyme, at 20 µM, hits give high values.
Mannose-6-phosphate isomerase (Homo sapiens), sequence (P34949 whole entry, looked up): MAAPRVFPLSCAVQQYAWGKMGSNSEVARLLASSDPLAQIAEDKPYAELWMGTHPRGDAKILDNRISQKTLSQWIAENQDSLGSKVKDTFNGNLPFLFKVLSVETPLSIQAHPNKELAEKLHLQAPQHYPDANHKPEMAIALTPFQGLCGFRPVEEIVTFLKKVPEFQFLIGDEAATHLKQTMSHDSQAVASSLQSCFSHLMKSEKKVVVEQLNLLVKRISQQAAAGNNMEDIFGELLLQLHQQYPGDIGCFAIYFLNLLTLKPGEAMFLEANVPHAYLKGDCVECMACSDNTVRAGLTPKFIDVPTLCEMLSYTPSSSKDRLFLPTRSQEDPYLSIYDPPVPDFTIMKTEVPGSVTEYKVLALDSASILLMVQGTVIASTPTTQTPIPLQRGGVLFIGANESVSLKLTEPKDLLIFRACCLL

For `COCCCn1c(N)c(C(=O)NCCC(C)C)c2nc3ccccc3nc21`, which inhibition is on record?
Its inhibition is 37.9% (inactive).

`O=C(C1CCCO1)N1CCC2(CC1)OCCO2` (stereo not drawn) was tested. Which inhibition did it give?
The inhibition was 5.3% (inactive).

For `Cc1nc2c(=O)n(C)c(=O)nc-2n(C)n1`, which inhibition is on record?
Its inhibition is 73.6% (active).

Which inhibition does the source give for `CCOCCCNC(=O)CN1C2CCC1CC(O)(c1ccc(OC)cc1)C2` (stereo not drawn) here?
Its inhibition is 15% (inactive).

For `CC1CC(OP(O)(=S)c2ccc(N(C)C)cc2NC(=O)c2cccs2)CC(C)(C)C1` (stereo not drawn), which inhibition is on record?
The inhibition was 59.7% (active).

For `CCc1ccc(CN2CCN(Cc3ccc(SC)cc3)CC2)cc1`, which inhibition is on record?
Its inhibition is -14.5% (inactive).

For `COCCNP(=O)(c1ccccc1)c1nc2ccccc2s1` (stereo not drawn), which inhibition is on record?
Its inhibition is 1.6% (inactive).

How did the inhibition turn out when `CCn1c(=O)n(CC)c2cc([N+](=O)[O-])c(N3CCNCC3)cc21` was run?
Its inhibition is 0.8% (inactive).

Which inhibition does the source give for `CCCCn1c(N)c(C(=O)NCCN2CCOCC2)c2nc3ccccc3nc21` here?
The inhibition was 17.1% (inactive).

How did the inhibition turn out when `O=c1c2ccccc2nc(-c2cccs2)n1-c1ccccc1` was run?
Its inhibition is -8.6% (inactive).

How did the inhibition turn out when `COc1ccc(P2(=O)Nc3ccccc3N2)cc1` was run?
The inhibition was 16.8% (inactive).

Which inhibition does the source give for `CCn1nc(-c2cccs2)nc2c(=O)n(C)c(=O)nc1-2` here?
Its inhibition is 6.3% (inactive).

`COC(=O)N(c1ccccc1)P1(=S)OCCO1` was tested. Which inhibition did it give?
Its inhibition is 24.3% (inactive).

How did the inhibition turn out when `COc1ccc2[nH]c(C)c(CCN3CCC(=O)C(C)C3C)c2c1` (stereo not drawn) was run?
The inhibition was 13.4% (inactive).

`O=c1[nH]c(=O)n(-c2cccc(Cl)c2)c(O)c1C=NCCCN1CCOCC1` was tested. Which inhibition did it give?
Its inhibition is 4.5% (inactive).

For `N#CCCn1cc(C=C2C(=O)NC(=O)NC2=O)c(-c2ccccc2)n1`, which inhibition is on record?
The inhibition was -7.4% (inactive).

Which inhibition does the source give for `CCCCn1c(NC(=O)c2ccco2)c(C(=O)OCC)c2nc3ccccc3nc21` here?
The inhibition was 55.8% (active).

`CCCCn1c(N)c(C(=O)NCc2cccs2)c2nc3ccccc3nc21` was tested. Which inhibition did it give?
The inhibition was 59.9% (active).

For `COC(=O)N(c1ccc(OC)cc1)P1(=S)OCCC(C)O1` (stereo not drawn), which inhibition is on record?
The inhibition was 62.3% (active).

`O=C(C1CC(c2ccc(F)cc2)=NO1)N1CCC2(CC1)OCCO2` (stereo not drawn) was tested. Which inhibition did it give?
The inhibition was -5.3% (inactive).

How did the inhibition turn out when `Cc1ccc(NP(=O)(c2ccccc2)c2nc3ccccc3s2)cc1` (stereo not drawn) was run?
Its inhibition is 80.5% (active).

With `CCOC(=O)C1C(=O)N(C)C2(C)CC1c1cc(OC)ccc1O2` (stereo not drawn) as the molecule, how does the inhibition read?
Its inhibition is -7% (inactive).

Which inhibition does the source give for `Cc1ccccc1C(=O)NC(Oc1ccccc1)C(Cl)(Cl)Cl` (stereo not drawn) here?
Its inhibition is 6.5% (inactive).

How did the inhibition turn out when `CN(C)CCCN=Cc1c(O)n(CCc2ccccc2)c(=O)[nH]c1=O` was run?
Its inhibition is -1.1% (inactive).

With `O=C(Cc1ccccc1)OCCNC(=O)c1cccnc1` as the molecule, how does the inhibition read?
The inhibition was -4% (inactive).

Which inhibition does the source give for `CC(=O)N(C1=NCCCS1)c1ccccc1Cl` here?
Its inhibition is -4.6% (inactive).

How did the inhibition turn out when `CN(C)c1ccc([P+](=O)c2ccc(N(C)C)cc2)cc1` was run?
The inhibition was 10.8% (inactive).

How did the inhibition turn out when `O=C1NC(=O)C(CCc2ccncc2)(CCc2ccncc2)C(=O)N1CCc1ccc(F)cc1` was run?
The inhibition was -4.4% (inactive).

How did the inhibition turn out when `O=C(O)CCn1cc(C=C2C(=O)NC(=S)NC2=O)c(-c2ccccc2)n1` was run?
The inhibition was 55.5% (active).

With `CCCCCCn1c(N)c(C(=O)NCCN2CCOCC2)c2nc3ccccc3nc21` as the molecule, how does the inhibition read?
Its inhibition is 28.6% (inactive).

With `COC(=O)c1ccccc1N=Cc1c(O)[nH]c(=S)[nH]c1=O` as the molecule, how does the inhibition read?
Its inhibition is -42.9% (inactive).

For `Cc1cc(C=C2C(=O)N(C)C(=S)N(C)C2=O)c(C)n1C1CCCCC1`, which inhibition is on record?
Its inhibition is -12.8% (inactive).

How did the inhibition turn out when `CC1=CC(=O)NP(=O)(Oc2ccc3ccccc3c2)N1` (stereo not drawn) was run?
The inhibition was 78.5% (active).

With `CCn1nc(-c2ccccc2)nc2c(=O)n(C)c(=O)nc1-2` as the molecule, how does the inhibition read?
Its inhibition is -4.4% (inactive).

For `Cn1ncnc2c(=O)n(C)c(=O)nc1-2`, which inhibition is on record?
The inhibition was 74.8% (active).

`CCCCCn1c(N)c(C(=O)NCCN2CCOCC2)c2nc3ccccc3nc21` was tested. Which inhibition did it give?
The inhibition was 25.4% (inactive).

Which inhibition does the source give for `COc1ccc(C(CC(=O)N2CCC3(CC2)OCCO3)NS(=O)(=O)c2ccc(OC)cc2)cc1` (stereo not drawn) here?
The inhibition was 4.9% (inactive).

Which inhibition does the source give for `Cc1ccccc1N1C(=O)NC(=O)/C(=C\c2ccc3c(c2)CCCN3Cc2ccccc2)C1=O` here?
Its inhibition is -9% (inactive).

`C=C1N2CCC(CC2)C1(O)c1ccc(C)c(C)c1` (stereo not drawn) was tested. Which inhibition did it give?
Its inhibition is -10.2% (inactive).

With `CCC(C)NC(=O)c1c(N)n(CCCOC)c2nc3ccccc3nc12` (stereo not drawn) as the molecule, how does the inhibition read?
The inhibition was 56% (active).

`CC(C)CCn1c(N)c(C(=O)NCc2cccs2)c2nc3ccccc3nc21` was tested. Which inhibition did it give?
The inhibition was 24.5% (inactive).

With `O=C(O)CCn1cc(C=C2C(=O)NC(=S)NC2=O)c(-c2cccc(Cl)c2)n1` as the molecule, how does the inhibition read?
Its inhibition is 64.1% (active).

For `Cn1ccnc1P(=S)(c1nccn1C)c1nccn1C`, which inhibition is on record?
Its inhibition is -5% (inactive).

With `CCOC(=O)N(c1ccccc1)P1(=S)OCC(C)O1` (stereo not drawn) as the molecule, how does the inhibition read?
The inhibition was -1.5% (inactive).

For `O=C(O)CCn1cc(C=C2C(=O)NC(=O)NC2=O)c(-c2cc3ccccc3oc2=O)n1`, which inhibition is on record?
The inhibition was -3.7% (inactive).

With `CCOC(=O)C1(CCc2ccccc2)CCN(Cc2cccc3cnccc23)CC1` as the molecule, how does the inhibition read?
Its inhibition is 24.8% (inactive).

With `CN(C)C(=O)Oc1c(Cl)cc(Cl)c2cccnc12` as the molecule, how does the inhibition read?
The inhibition was 8.2% (inactive).

For `O=c1c(/C=N/N2CCOCC2)c(O)n(-c2ccccc2)c(=S)n1-c1ccccc1`, which inhibition is on record?
Its inhibition is 4.6% (inactive).

Which inhibition does the source give for `CC(=O)Nc1ccccc1OC(=O)N(C)C` here?
Its inhibition is 7.3% (inactive).

How did the inhibition turn out when `CCN1C(=O)C(=Cc2cc(C)n(C3CC3)c2C)C(=O)N(CC)C1=S` was run?
The inhibition was 63.8% (active).

With `COc1ccc(N/N=C/c2c(O)n(-c3cccc(C)c3)c(=O)[nH]c2=O)cc1` as the molecule, how does the inhibition read?
The inhibition was -72.8% (inactive).

How did the inhibition turn out when `O=C(O)CCn1cc(C=C2C(=O)NC(=S)NC2=O)c(-c2cc3ccccc3oc2=O)n1` was run?
Its inhibition is -33.9% (inactive).

`CC1C(c2cccs2)=[N+]([O-])C(C)(C(=O)c2cccs2)N1O` (stereo not drawn) was tested. Which inhibition did it give?
The inhibition was -1.9% (inactive).

`O=C(O)CCn1cc(C=C2C(=O)NC(=O)NC2=O)c(-c2ccc(Br)cc2)n1` was tested. Which inhibition did it give?
The inhibition was 5.8% (inactive).

`CCCCn1c(NC(=O)c2ccc(Br)o2)c(C(=O)OCC)c2nc3ccccc3nc21` was tested. Which inhibition did it give?
The inhibition was 22.2% (inactive).

For `O=P(c1ccccc1)(c1nc2ccccc2s1)N1CCOCC1` (stereo not drawn), which inhibition is on record?
The inhibition was -5.8% (inactive).

With `CCc1c(C)nc(N)nc1N1N=C1SCC(N)=O` as the molecule, how does the inhibition read?
The inhibition was -3% (inactive).

For `CCCCNC(=O)c1c(N)n(CCCOC)c2nc3ccccc3nc12`, which inhibition is on record?
The inhibition was 41.1% (inactive).

`Cc1c(C=O)c2ccccc2n1Cc1cccc(F)c1` was tested. Which inhibition did it give?
The inhibition was -20.1% (inactive).

For `CCn1nc(/C=C/c2ccccc2)nc2c(=O)n(C)c(=O)nc1-2`, which inhibition is on record?
Its inhibition is 39.7% (inactive).

Which inhibition does the source give for `CCCCCn1c(N)c(C(=O)NCc2cccs2)c2nc3ccccc3nc21` here?
Its inhibition is 51.9% (active).

For `CCOC(=O)c1c(N)n(CCCOC(=O)c2ccco2)c2nc3ccccc3nc12`, which inhibition is on record?
The inhibition was 6% (inactive).

For `Cc1cc(C=C2C(=O)N(C)C(=S)N(C)C2=O)c(C)n1C1CCCC1`, which inhibition is on record?
Its inhibition is 6% (inactive).

— PubChem BioAssay AID1209 (Sanford-Burnham Center for Chemical Genomics, 2008)
